“And” between values parts separate entries of the source, which are not always exact repeats. Equal values may be shown once. The whole screen tested about 5,500 compounds, of which about 2,000 (36%) were called active. Inconclusive results (about 18%) are left out. Cut-off read from the data, not from the text of the source: active = normalized growth mostly below about 0.91 (no sharp cut-off); inconclusive = no clear call, values can overlap the other calls; inactive = mostly above about 0.92. The list shows a part of the results.
Assay: chemical genetic growth profiling, strain panel (AID 1159580);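 note: tested at 20 µM; growth read once vehicle control cultures reached saturation at 30 °C; 1 = growth at the plate median or of vehicle wells; lower values mean less growth of the strain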
Settings: S. cerevisiae deletion strains, growth OD

Measured: normalized growth

CCC(/C=C/[C@@H](C)[C@H]1CCC2C3CC=C4C[C@@H](O)CC[C@]4(C)C3CC[C@@]21C)C(C)C (some centres undefined)
inactive: locus YAL013W, strain DEP1, stronger effect = lower value 0.999 | locus YAL021C, strain ccr4, stronger effect = lower value 1.02 | locus YAL026C, strain drs2, stronger effect = lower value 0.935 | locus YAL030W, strain snc1, stronger effect = lower value 0.99 | locus YBL061C, strain skt5, stronger effect = lower value 0.997 | locus YBR009C, strain hhf1, stronger effect = lower value 0.972 | locus YBR021W, strain FUR4, stronger effect = lower value 1.04 | locus YBR023C, strain chs3, stronger effect = lower value 0.988 | locus YBR171W, strain sec66, stronger effect = lower value 0.985 | locus YBR229C, strain ROT2, stronger effect = lower value 0.993 | locus YBR231C, strain swc5, stronger effect = lower value 0.988 | locus YBR279W, strain paf1, stronger effect = lower value 0.994 | locus YCL011C, strain gbp2, stronger effect = lower value 0.968 | locus YCL016C, strain dcc1, stronger effect = lower value 1 | locus YCL029C, strain bik1, stronger effect = lower value 1 | locus YCL061C, strain MRC1, stronger effect = lower value 1.01 | locus YCL069W, strain vba3, stronger effect = lower value 0.99 | locus YCR088W, strain abp1, stronger effect = lower value 0.994 | locus YDL005C, strain med2, stronger effect = lower value 0.983 | locus YDL035C, strain GPR1, stronger effect = lower value 1.02 | locus YDL040C, strain nat1, stronger effect = lower value 0.987 | locus YDL074C, strain BRE1, stronger effect = lower value 0.992 | locus YDL101C, strain DUN1, stronger effect = lower value 1.01 | locus YDL185W, strain tfp1, stronger effect = lower value 0.986 | locus YDL192W, strain arf1, stronger effect = lower value 0.986 | locus YDR001C, strain nth1, stronger effect = lower value 0.991 | locus YDR069C, strain doa4, stronger effect = lower value 1.01 | locus YDR101C, strain arx1, stronger effect = lower value 0.987 | locus YDR137W, strain rgp1, stronger effect = lower value 0.931 | locus YDR150W, strain NUM1, stronger effect = lower value 1.02 | locus YDR159W, strain sac3, stronger effect = lower value 0.959 | locus YDR162C, strain NBP2, stronger effect = lower value 1.02 | locus YDR195W, strain ref2 0.963 | locus YDR297W, strain sur2, stronger effect = lower value 0.991 | locus YDR318W, strain mcm21, stronger effect = lower value 0.987 | locus YDR334W, strain swr1, stronger effect = lower value 0.988 | locus YDR335W, strain msn5, stronger effect = lower value 0.982 | locus YDR388W, stronger effect = lower value 0.989 | locus YDR392W, strain spt3, stronger effect = lower value 0.894 | locus YDR502C, strain sam2, stronger effect = lower value 0.992 | locus YEL003W, strain gim4, stronger effect = lower value 0.982 | locus YEL037C, strain rad23, stronger effect = lower value 0.976 | locus YEL061C, strain CIN8 (second series), stronger effect = lower value 0.979 | locus YEL061C, strain CIN8, stronger effect = lower value 0.999 | locus YER015W, strain faa2, stronger effect = lower value 1 | locus YER016W, strain bim1, stronger effect = lower value 0.979 | locus YER110C, stronger effect = lower value 0.995 | locus YER111C, strain swi4, stronger effect = lower value 0.99 | locus YER155C, strain BEM2 (second series), stronger effect = lower value 0.993 | locus YER155C, strain BEM2, stronger effect = lower value 0.986 | locus YER167W, strain BCK2, stronger effect = lower value 0.997 | locus YFR010W, strain ubp6, stronger effect = lower value 0.997 | locus YGL078C, strain dbp3, stronger effect = lower value 0.991 | locus YGL086W, strain mad1, stronger effect = lower value 1.02 | locus YGL167C, strain pmr1, stronger effect = lower value 0.975 | locus YGL173C, strain kem1, stronger effect = lower value 0.983 | locus YGL227W, strain vid30, stronger effect = lower value 0.985 | locus YGL240W, strain doc1, stronger effect = lower value 0.998 | locus YGL248W, strain PDE1, stronger effect = lower value 1 | locus YGL253W, strain hxk2, stronger effect = lower value 0.962 | locus YGR135W, strain pre9, stronger effect = lower value 0.989 | locus YGR252W, strain gcn5, stronger effect = lower value 0.971 | locus YHR013C, strain ard1, stronger effect = lower value 0.957 | locus YHR027C, strain rpn1, stronger effect = lower value 0.996 | locus YHR030C, strain SLT2, stronger effect = lower value 1 and 0.954 | locus YHR079C, strain IRE1 (second series), stronger effect = lower value 0.991 | locus YHR079C, strain IRE1, stronger effect = lower value 0.964 | locus YHR094C, strain hxt1, stronger effect = lower value 0.995 | locus YHR129C, strain ARP1, stronger effect = lower value 0.999 | locus YHR142W, strain chs7, stronger effect = lower value 1.02 | locus YHR200W, strain rpn10, stronger effect = lower value 0.981 | locus YIL066C, strain RNR3, stronger effect = lower value 1 | locus YIL073C, strain SPO22, stronger effect = lower value 1 | locus YIL125W, strain kgd1, stronger effect = lower value 1.02 | locus YIR030C, strain dcg1, stronger effect = lower value 1 | locus YJL092W, strain hpr5, stronger effect = lower value 0.998 | locus YJL095W, strain BCK1 (second series), stronger effect = lower value 0.997 | locus YJL095W, strain BCK1, stronger effect = lower value 1.01 and 0.976 | locus YJL115W, strain asf1, stronger effect = lower value 0.993 | locus YJL129C, strain trk1, stronger effect = lower value 1.01 | locus YJL134W, strain LCB3, stronger effect = lower value 0.997 | locus YJL154C, strain vps35, stronger effect = lower value 0.981 | locus YJL164C, strain tpk1, stronger effect = lower value 1 | locus YJL166W, strain qcr8, stronger effect = lower value 0.981 | locus YJL168C, strain set2, stronger effect = lower value 0.997 | locus YJL187C, strain SWE1 (second series), stronger effect = lower value 1 | locus YJL187C, strain SWE1, stronger effect = lower value 0.993 | locus YJR043C, strain POL32, stronger effect = lower value 1.04 | locus YJR066W, strain TOR1, stronger effect = lower value 0.929 | locus YKL009W, strain mrt4, stronger effect = lower value 1.02 | locus YKL068W, stronger effect = lower value 0.994 | locus YKL085W, strain MDH1 (second series), stronger effect = lower value 0.993 | locus YKL085W, strain MDH1, stronger effect = lower value 0.993 | locus YKL160W, strain elf1, stronger effect = lower value 1.04 | locus YKR001C, strain vps1, stronger effect = lower value 1.02 | locus YKR026C, strain gcn3, stronger effect = lower value 0.984 | locus YKR091W, strain srl3, stronger effect = lower value 0.99 | locus YLL001W, strain dnm1, stronger effect = lower value 1 | locus YLL026W, stronger effect = lower value 1.01 | locus YLL041C, strain sdh2, stronger effect = lower value 1 | locus YLR027C, strain aat2, stronger effect = lower value 0.984 | locus YLR039C, strain RIC1, stronger effect = lower value 0.964 | locus YLR058C, strain SHM2, stronger effect = lower value 0.998 | locus YLR102C, strain apc9, stronger effect = lower value 0.992 | locus YLR113W, strain HOG1, stronger effect = lower value 0.951 | locus YLR221C, strain rsa3, stronger effect = lower value 1 | locus YLR258W, strain gsy2, stronger effect = lower value 0.991 | locus YLR262C, strain YPT6 (second series), stronger effect = lower value 0.917 | locus YLR262C, strain YPT6, stronger effect = lower value 1.01 | locus YLR268W, strain sec22, stronger effect = lower value 0.987 | locus YLR320W, strain mms22, stronger effect = lower value 0.998 | locus YLR330W, strain CHS5, stronger effect = lower value 1 | locus YLR342W, strain FKS1 (second series), stronger effect = lower value 1.05 | locus YLR342W, strain FKS1, stronger effect = lower value 0.986 | locus YLR357W, strain rsc2, stronger effect = lower value 1.03 | locus YLR370C, strain arc18, stronger effect = lower value 0.988 | locus YLR371W, strain rom2, stronger effect = lower value 0.999 | locus YLR384C, strain iki3, stronger effect = lower value 0.982 | locus YLR418C, strain cdc73, stronger effect = lower value 1.03 | locus YML016C, strain PPZ1, stronger effect = lower value 0.991 | locus YML032C, strain rad52, stronger effect = lower value 0.994 | locus YML120C, strain ndi1, stronger effect = lower value 0.99 | locus YML124C, strain tub3, stronger effect = lower value 0.992 | locus YMR058W, strain fet3, stronger effect = lower value 0.984 | locus YMR078C, strain ctf18, stronger effect = lower value 0.987 | locus YMR125W, strain sto1, stronger effect = lower value 0.975 | locus YMR129W, stronger effect = lower value 1 | locus YMR205C, strain PFK2, stronger effect = lower value 0.981 | locus YMR223W, strain ubp8, stronger effect = lower value 0.974 | locus YMR231W, strain pep5, stronger effect = lower value 0.99 | locus YMR263W, strain SAP30, stronger effect = lower value 1.02 | locus YMR307W, strain GAS1, stronger effect = lower value 1.11 | locus YNL067W, strain RPL9B, stronger effect = lower value 1.02 | locus YNL071W, strain lat1, stronger effect = lower value 0.986 | locus YNL128W, strain TEP1, stronger effect = lower value 1 | locus YNL183C, strain NPR1, stronger effect = lower value 0.904 | locus YNL209W, strain ssb2, stronger effect = lower value 0.993 | locus YNL233W, strain BNI4, stronger effect = lower value 1.02 | locus YNL248C, strain rpa49, stronger effect = lower value 0.987 | locus YNL250W, strain rad50, stronger effect = lower value 0.991 | locus YNL271C, strain bni1, stronger effect = lower value 0.99 | locus YNL298W, strain CLA4, stronger effect = lower value 1 | locus YNL307C, strain MCK1, stronger effect = lower value 1.01 | locus YNL322C, strain KRE1 (second series), stronger effect = lower value 0.989 | locus YNL322C, strain KRE1, stronger effect = lower value 0.995 | locus YNR049C, strain mso1, stronger effect = lower value 0.979 | locus YNR052C, strain pop2, stronger effect = lower value 0.983 | locus YOL012C, strain htz1 1.17 | locus YOL147C, strain pex11, stronger effect = lower value 0.992 | locus YOR001W, strain rrp6, stronger effect = lower value 1.01 | locus YOR061W, strain CKA2, stronger effect = lower value 1 | locus YOR069W, strain VPS5, stronger effect = lower value 0.992 | locus YOR070C, strain gyp1, stronger effect = lower value 0.976 | locus YOR080W, strain dia2, stronger effect = lower value 0.989 | locus YOR083W, strain WHI5, stronger effect = lower value 1.05 | locus YOR106W, strain vam3, stronger effect = lower value 0.999 | locus YOR136W, strain idh2, stronger effect = lower value 0.995 | locus YOR144C, strain elg1, stronger effect = lower value 0.987 | locus YOR184W, strain ser1, stronger effect = lower value 1 | locus YOR231W, strain MKK1, stronger effect = lower value 0.984 | locus YOR265W, strain rbl2, stronger effect = lower value 0.989 | locus YOR270C, strain vph1, stronger effect = lower value 0.909 | locus YOR290C, strain snf2, stronger effect = lower value 0.921 | locus YOR316C, strain cot1, stronger effect = lower value 0.989 | locus YPL051W, strain arl3, stronger effect = lower value 1.01 | locus YPL078C, strain atp4, stronger effect = lower value 1.01 | locus YPL106C, strain sse1, stronger effect = lower value 0.996 | locus YPL240C, strain hsp82, stronger effect = lower value 1.02 | locus YPL256C, strain CLN2, stronger effect = lower value 0.962 | locus YPR119W, strain clb2, stronger effect = lower value 0.99 | locus YPR141C, strain kar3, stronger effect = lower value 0.994 | locus YPR163C, strain tif3, stronger effect = lower value 0.997 | locus YPR167C, strain met16, stronger effect = lower value 0.992 | strain wtn01, stronger effect = lower value 0.996

Source: PubChem BioAssay AID1159580 (chemical genetic matrix, 2015)
